Values joined by “and” are separate entries in the source; they are usually repeats but may differ in a detail not shown here. Identical values can stand only once. Among all 5,500 compounds or so, about 2,000 (36%) were called active. Roughly 18% stayed inconclusive and do not appear here. Cut-off read from the data, not from the text of the source: active = normalized growth mostly below about 0.91 (no sharp cut-off); inconclusive = no clear call, values can overlap the other calls; inactive = mostly above about 0.92. Some of the results follow.
Test: chemical genetic growth profiling, strain panel (AID 1159580);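 note: tested at 20 µM; growth read once vehicle control cultures reached saturation at 30 °C; 1 = growth at the plate median or of vehicle wells; lower values mean less growth of the strain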
Conditions: S. cerevisiae deletion strains, growth OD

Measured: normalized growth

CC(=O)OC(C)C[N+](C)(C)C (stereo not given)
inactive: locus YAL013W, strain DEP1, active compounds read low 1.02 and 1 | locus YAL021C, strain ccr4, active compounds read low 1 | locus YAL026C, strain drs2, active compounds read low 1 | locus YAL030W, strain snc1, active compounds read low 1 | locus YAL040C, strain CLN3, active compounds read low 0.999 | locus YBL061C, strain skt5, active compounds read low 1.01 | locus YBR009C, strain hhf1, active compounds read low 1 | locus YBR021W, strain FUR4, active compounds read low 1.03 | locus YBR023C, strain chs3, active compounds read low 1 | locus YBR171W, strain sec66, active compounds read low 0.994 | locus YBR229C, strain ROT2, active compounds read low 1.01 | locus YBR231C, strain swc5, active compounds read low 0.991 | locus YBR279W, strain paf1, active compounds read low 1 | locus YCL011C, strain gbp2, active compounds read low 1.01 | locus YCL016C, strain dcc1, active compounds read low 1.01 | locus YCL029C, strain bik1, active compounds read low 1.01 | locus YCL061C, strain MRC1 (second series), active compounds read low 1 | locus YCL069W, strain vba3, active compounds read low 1 | locus YCR088W, strain abp1, active compounds read low 1.01 | locus YDL005C, strain med2, active compounds read low 1.02 | locus YDL035C, strain GPR1, active compounds read low 1.03 | locus YDL040C, strain nat1, active compounds read low 1 | locus YDL074C, strain BRE1, active compounds read low 1.01 | locus YDL101C, strain DUN1, active compounds read low 1 | locus YDL134C, strain PPH21, active compounds read low 1.02 | locus YDL185W, strain tfp1, active compounds read low 1.02 | locus YDL192W, strain arf1, active compounds read low 1.02 | locus YDR001C, strain nth1, active compounds read low 0.993 | locus YDR069C, strain doa4, active compounds read low 0.988 | locus YDR101C, strain arx1, active compounds read low 0.996 | locus YDR137W, strain rgp1, active compounds read low 0.99 | locus YDR150W, strain NUM1, active compounds read low 1.02 and 0.997 | locus YDR159W, strain sac3, active compounds read low 1 | locus YDR162C, strain NBP2, active compounds read low 1.05 | locus YDR195W, strain ref2 0.982 | locus YDR297W, strain sur2, active compounds read low 1 | locus YDR318W, strain mcm21, active compounds read low 1.01 | locus YDR334W, strain swr1, active compounds read low 0.997 | locus YDR335W, strain msn5, active compounds read low 0.998 | locus YDR363W, strain ESC2, active compounds read low 0.965 | locus YDR388W, active compounds read low 1.02 | locus YDR392W, strain spt3, active compounds read low 1 | locus YDR502C, strain sam2, active compounds read low 1.01 | locus YEL003W, strain gim4, active compounds read low 1.01 | locus YEL037C, strain rad23, active compounds read low 1 | locus YEL061C, strain CIN8 (second series), active compounds read low 0.995 | locus YEL061C, strain CIN8, active compounds read low 1.01 | locus YER002W, strain NOP16, active compounds read low 0.981 | locus YER015W, strain faa2, active compounds read low 0.988 | locus YER016W, strain bim1, active compounds read low 0.994 | locus YER110C, active compounds read low 1.02 | locus YER111C, strain swi4, active compounds read low 1.01 | locus YER155C, strain BEM2 (second series), active compounds read low 0.992 | locus YER155C, strain BEM2, active compounds read low 1.01 | locus YER167W, strain BCK2, active compounds read low 1.02 | locus YFR010W, strain ubp6, active compounds read low 0.989 | locus YGL078C, strain dbp3, active compounds read low 1.02 | locus YGL086W, strain mad1, active compounds read low 1 | locus YGL167C, strain pmr1, active compounds read low 1.01 | locus YGL173C, strain kem1, active compounds read low 1 | locus YGL227W, strain vid30, active compounds read low 0.986 | locus YGL240W, strain doc1, active compounds read low 0.985 | locus YGL248W, strain PDE1, active compounds read low 0.99 | locus YGL253W, strain hxk2, active compounds read low 1 | locus YGR135W, strain pre9, active compounds read low 1.06 | locus YGR252W, strain gcn5, active compounds read low 1.04 | locus YHR013C, strain ard1, active compounds read low 1.02 | locus YHR027C, strain rpn1, active compounds read low 1 | locus YHR030C, strain SLT2, active compounds read low 1.01 and 1.02 | locus YHR079C, strain IRE1 (second series), active compounds read low 1.01 | locus YHR079C, strain IRE1, active compounds read low 1 | locus YHR094C, strain hxt1, active compounds read low 1.02 | locus YHR129C, strain ARP1, active compounds read low 1 | locus YHR142W, strain chs7, active compounds read low 1.01 | locus YHR200W, strain rpn10, active compounds read low 1.02 | locus YIL066C, strain RNR3, active compounds read low 1.02 | locus YIL073C, strain SPO22, active compounds read low 1.13 | locus YIL125W, strain kgd1, active compounds read low 1.01 | locus YIR030C, strain dcg1, active compounds read low 1.01 | locus YJL092W, strain hpr5, active compounds read low 0.993 | locus YJL095W, strain BCK1 (second series), active compounds read low 1.01 | locus YJL095W, strain BCK1, active compounds read low 1.02 and 1.03 | locus YJL115W, strain asf1, active compounds read low 0.995 | locus YJL129C, strain trk1, active compounds read low 0.987 | locus YJL134W, strain LCB3, active compounds read low 1.01 | locus YJL154C, strain vps35, active compounds read low 1.01 | locus YJL164C, strain tpk1, active compounds read low 1.01 | locus YJL166W, strain qcr8, active compounds read low 0.976 | locus YJL168C, strain set2, active compounds read low 1.01 | locus YJL187C, strain SWE1 (second series), active compounds read low 1.02 | locus YJL187C, strain SWE1, active compounds read low 1.01 | locus YJR043C, strain POL32, active compounds read low 1.02 | locus YJR066W, strain TOR1, active compounds read low 0.985 | locus YJR075W, strain HOC1, active compounds read low 1.02 | locus YKL009W, strain mrt4, active compounds read low 1.04 | locus YKL068W, active compounds read low 1.02 | locus YKL085W, strain MDH1 (second series), active compounds read low 1.01 | locus YKL085W, strain MDH1, active compounds read low 1.01 | locus YKL160W, strain elf1, active compounds read low 0.987 | locus YKL190W, strain CNB1, active compounds read low 1.02 | locus YKR001C, strain vps1, active compounds read low 1.02 | locus YKR026C, strain gcn3, active compounds read low 0.985 | locus YKR091W, strain srl3, active compounds read low 0.996 | locus YLL001W, strain dnm1, active compounds read low 0.97 | locus YLL026W, active compounds read low 0.989 | locus YLL041C, strain sdh2, active compounds read low 1.01 | locus YLR027C, strain aat2, active compounds read low 0.989 | locus YLR039C, strain RIC1, active compounds read low 1.06 | locus YLR058C, strain SHM2, active compounds read low 1.01 | locus YLR102C, strain apc9, active compounds read low 1 | locus YLR113W, strain HOG1, active compounds read low 0.981 | locus YLR221C, strain rsa3, active compounds read low 1 | locus YLR258W, strain gsy2, active compounds read low 1 | locus YLR262C, strain YPT6 (second series), active compounds read low 0.994 | locus YLR262C, strain YPT6, active compounds read low 1.05 | locus YLR268W, strain sec22, active compounds read low 1.01 | locus YLR320W, strain mms22, active compounds read low 0.999 | locus YLR330W, strain CHS5, active compounds read low 1.01 | locus YLR342W, strain FKS1 (second series), active compounds read low 1.05 | locus YLR342W, strain FKS1, active compounds read low 1 | locus YLR357W, strain rsc2, active compounds read low 0.981 | locus YLR370C, strain arc18, active compounds read low 1 | locus YLR371W, strain rom2, active compounds read low 1.01 | locus YLR384C, strain iki3, active compounds read low 0.996 | locus YLR418C, strain cdc73, active compounds read low 1.06 | locus YML016C, strain PPZ1, active compounds read low 0.999 | locus YML032C, strain rad52, active compounds read low 1.01 | locus YML120C, strain ndi1, active compounds read low 1 | locus YML124C, strain tub3, active compounds read low 1.01 | locus YMR058W, strain fet3, active compounds read low 0.991 | locus YMR078C, strain ctf18, active compounds read low 1.02 | locus YMR125W, strain sto1, active compounds read low 0.993 | locus YMR129W, active compounds read low 0.993 | locus YMR205C, strain PFK2, active compounds read low 1 | locus YMR223W, strain ubp8, active compounds read low 1.07 | locus YMR231W, strain pep5, active compounds read low 0.994 | locus YMR307W, strain GAS1, active compounds read low 1.03 | locus YNL067W, strain RPL9B, active compounds read low 1.02 | locus YNL071W, strain lat1, active compounds read low 0.999 | locus YNL153C, strain GIM3, active compounds read low 1.01 | locus YNL175C, strain NOP13, active compounds read low 1.01 | locus YNL183C, strain NPR1, active compounds read low 0.969 | locus YNL197C, strain WHI3, active compounds read low 1 | locus YNL209W, strain ssb2, active compounds read low 1 | locus YNL224C, strain SQS1, active compounds read low 0.983 | locus YNL233W, strain BNI4, active compounds read low 1.01 | locus YNL248C, strain rpa49, active compounds read low 0.988 | locus YNL250W, strain rad50, active compounds read low 1.05 | locus YNL271C, strain bni1, active compounds read low 1.02 | locus YNL298W, strain CLA4, active compounds read low 1.02 | locus YNL307C, strain MCK1, active compounds read low 1.03 | locus YNL322C, strain KRE1 (second series), active compounds read low 1.01 | locus YNL322C, strain KRE1, active compounds read low 1.01 | locus YNR049C, strain mso1, active compounds read low 1.01 | locus YNR052C, strain pop2, active compounds read low 1.01 | locus YOL012C, strain htz1 1.09 | locus YOL147C, strain pex11, active compounds read low 1.02 | locus YOR001W, strain rrp6, active compounds read low 0.987 | locus YOR061W, strain CKA2, active compounds read low 1.01 | locus YOR069W, strain VPS5, active compounds read low 1.01 | locus YOR070C, strain gyp1, active compounds read low 1 | locus YOR080W, strain dia2, active compounds read low 1.01 | locus YOR083W, strain WHI5 (second series), active compounds read low 1 | locus YOR083W, strain WHI5, active compounds read low 0.977 | locus YOR106W, strain vam3, active compounds read low 0.994 | locus YOR136W, strain idh2, active compounds read low 1.01 | locus YOR144C, strain elg1, active compounds read low 1.01 | locus YOR184W, strain ser1, active compounds read low 1.02 | locus YOR231W, strain MKK1, active compounds read low 0.947 | locus YOR265W, strain rbl2, active compounds read low 1 | locus YOR270C, strain vph1, active compounds read low 1.02 | locus YOR290C, strain snf2, active compounds read low 0.989 | locus YOR316C, strain cot1, active compounds read low 1.01 | locus YPL051W, strain arl3, active compounds read low 0.999 | locus YPL055C, strain LGE1, active compounds read low 1.02 | locus YPL078C, strain atp4, active compounds read low 0.981 | locus YPL106C, strain sse1, active compounds read low 1.01 | locus YPL240C, strain hsp82, active compounds read low 1 | locus YPL241C, strain CIN2, active compounds read low 1 | locus YPL256C, strain CLN2, active compounds read low 1.03 | locus YPR119W, strain clb2, active compounds read low 1.01 | locus YPR141C, strain kar3, active compounds read low 1.01 | locus YPR163C, strain tif3, active compounds read low 1.02 | locus YPR167C, strain met16, active compounds read low 1.01 | strain wtn01, active compounds read low 1

— PubChem BioAssay AID1159580 (chemical genetic matrix, 2015)
